# Compound activity deposited in PubChem BioAssay by National Center for Advancing Translational Sciences (NCATS).
# Pol beta inh: blocks human DNA polymerase beta activity; P06746; Pol beta primer extension/strand displacement, fluorescence kinetic; Potency, µM (titrated, usually from 114 µM), for inactives: top-dose activity change, negative = inhibition, hits mostly inhibitors; 340,000 tested, 1.3% active; also: % is scaled to controls: 0 for no effect and ±100 for the full control effect
#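 Pol beta (10 nM) was preincubated with compound for 15 min at room temperature. The reaction was then started with 50 nM substrate and read immediately and after a further 10 min at room temperature.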
# Pol eta inh: DNA polymerase eta (human) inhibition; Q9Y253; recombinant Pol eta, fluorescent DNA replication assay; Potency, µM (doses to about 114 µM), for inactives: at the highest dose activity change, negative = inhibition, hits mostly inhibitors; 390,000 tested, 1.2% active; AID 588591; also: % is scaled to controls: 0 for no effect and ±100 for the full control effect
#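 Fluorescent replication assay: 50 nM final substrate added after a 15 min room-temperature compound preincubation with 10 nM enzyme. Signal taken at 0 min and again at 10 min.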
# POLK inh: DNA polymerase kappa (human) inhibition; Q9UBT6; purified Pol kappa, fluorescent DNA synthesis assay, 10 min; Potency, µM (top dose mostly 107 µM), inactives show at the highest dose activity, negative = inhibition, hits mostly inhibitors; 400,000 tested, 0.53% active; AID 588579; also: % is scaled to controls: 0 for no effect and ±100 for the full control effect
# Target sequence (Q9UBT6 whole entry, looked up): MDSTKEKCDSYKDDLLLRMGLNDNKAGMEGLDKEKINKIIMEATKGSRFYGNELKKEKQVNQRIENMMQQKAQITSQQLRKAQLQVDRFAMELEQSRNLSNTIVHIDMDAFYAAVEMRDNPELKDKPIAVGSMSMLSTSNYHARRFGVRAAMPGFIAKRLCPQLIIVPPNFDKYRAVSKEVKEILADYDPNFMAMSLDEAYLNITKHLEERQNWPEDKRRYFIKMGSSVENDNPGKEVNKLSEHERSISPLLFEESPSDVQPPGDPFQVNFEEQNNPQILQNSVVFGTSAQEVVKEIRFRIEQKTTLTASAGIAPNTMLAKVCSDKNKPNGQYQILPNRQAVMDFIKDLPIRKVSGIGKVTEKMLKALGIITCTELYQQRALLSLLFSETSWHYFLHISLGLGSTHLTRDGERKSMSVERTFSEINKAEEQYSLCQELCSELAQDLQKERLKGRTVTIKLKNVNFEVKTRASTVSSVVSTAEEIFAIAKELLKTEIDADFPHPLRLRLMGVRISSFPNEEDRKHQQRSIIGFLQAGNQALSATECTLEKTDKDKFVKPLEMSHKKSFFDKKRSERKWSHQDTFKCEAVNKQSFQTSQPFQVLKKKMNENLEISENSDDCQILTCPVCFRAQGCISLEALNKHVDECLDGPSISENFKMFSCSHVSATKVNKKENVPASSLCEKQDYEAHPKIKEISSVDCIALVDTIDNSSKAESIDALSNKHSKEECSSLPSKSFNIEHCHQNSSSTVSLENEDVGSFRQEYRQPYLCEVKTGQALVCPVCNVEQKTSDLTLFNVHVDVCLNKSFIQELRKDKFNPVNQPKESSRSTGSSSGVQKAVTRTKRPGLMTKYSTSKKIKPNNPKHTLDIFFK
#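 Readout: fluorescence, taken kinetically at 0 and 10 min. Conditions: 10 nM Pol kappa, 15 min RT compound preincubation, 50 nM substrate final. Controls: enzyme-free buffer wells.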
# FEN1 inh: inhibitors of human flap endonuclease 1 | P39748 | Recombinant FEN1 flap cleavage, fluorescence, 15 min | Potency, µM (top dose mostly 114 µM), for inactives: at the top dose activity change, negative = inhibition, hits mostly inhibitors | 390,000 tested, 0.35% active; also: % is scaled to controls: 0 for no effect and ±100 for the full control effect; nearly all actives have a fitted effect of over 65% in size
#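 Nuclease activity of 10 nM FEN1 was measured after 15 min of room-temperature exposure to titrated compounds, by adding 50 nM flap substrate and reading plates at 0 and 15 min.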
# POLI inh: inhibitors of human DNA polymerase iota; Pol iota fluorescent replication assay, 10 min; Potency, µM (highest dose often 115 µM), without a hit: at the top dose activity, negative = inhibition, hits mostly inhibitors; 390,000 tested, 1% active
#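 Fluorescent replication assay read twice, at 0 min and 10 min after adding 50 nM (final) substrate. Enzyme (10 nM) and compounds were first incubated 15 min at room temperature; enzyme-free buffer wells were negative controls.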
# PGK inhibitor: blocks T. brucei phosphoglycerate kinase; PGK/GAPDH coupled, Kinase-Glo luminescence, 60 min; 380,000 tested, 0.043% active; AID 602233; Potency, µM (top dose mostly 57.5 µM), for inactives: at the highest dose activity change, negative = inhibition, usual class: inhibitors; also: % is scaled to controls: 0 for no effect and ±100 for the full control effect; nearly all actives have a fitted effect of over 60% in size
#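 Recombinant glycosomal PGK reaction used 1,3-bisphosphoglycerate generated in-well by GAPDH (100nM final) in 100mM TEA pH 7.6, 5mM MgCl2, 0.01% Tween-20. After 60 minutes at room temperature, ATP was read by Kinase-Glo Plus luminescence end-point.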
# Active calls of the source: *; i = inactive; ? = inconclusive; . = no result shown; [ ] = another dose, or the depositor's remark. The list is not random: actives were taken first. Their share in the collection is about 2.4%. Calls follow the shape of the dose curve; as a rule, active = well fitted curve in the direction sought with a large enough effect; inconclusive = small, poorly fitted or top-dose-only effect, or another doubt; inactive = no such curve, though single readings can be large; an effect the other way counts as inactive or inconclusive. Potency is read from the fitted curve at half-maximal effect.
SMILES,Pol beta inh,Pol eta inh,POLK inh,FEN1 inh,POLI inh,PGK inhibitor
CCCN(CC(=O)Nc1ccccc1C)C(=O)Cc1coc2cc(C)ccc12,40µM*,?,-15%,1%,?,1%
CC(=C/c1ccccc1)/C=N/n1c(-c2ccncc2)n[nH]c1=S,-8%,-5%,1%,11%,13%,-5%
Cc1ccc(CN(Cc2cccn2-c2nnc(N3CCCC3=O)s2)C(=O)Nc2ccccc2Cl)cc1,2%,-8%,-2%,2%,4%,-12%
COc1ccccc1Oc1nc2c(c(=O)n(Cc3ccccc3F)c(=O)n2C)n1C,18µM*,-10%,9%,-3%,-1%,i
O=S(=O)(Nc1ccccc1)c1cccc2nsnc12,5%,?,?,10%,56µM*,-10%
COc1cc(NC(=O)c2cc3c(=O)n(Cc4ccco4)ccc3nc2C)cc(OC)c1OC,15%,0%,7%,-1%,13%,-7%
COc1cc(Cl)c(NS(=O)(=O)c2ccc(-c3ccc(=O)[nH]n3)o2)c(OC)c1,-2%,-4%,-19%,-1%,23%,0%
CC1=NN(C(N)=S)C(=O)C1N=Nc1ccccc1 (configuration not stated),-4%,-5%,8%,1%,-14%,-4%
O=C1c2c(O)cc(O)cc2O[C@H](c2ccc(O)c(O)c2)[C@@H]1O,3.5µM*,.,.,.,.,.
COc1ccccc1NC(=O)CSc1nc2ccccc2c2nc(-c3ccccc3)nn12,?,-14%,-11%[60.1 µM],20%,10%,6%
COc1cc(/C=C2\C(=N)N3N=C(S(C)(=O)=O)SC3=NC2=O)ccc1OCCOc1ccccc1C,50µM*,50µM*,-17%,-20%,49%,?
COc1cccc(/C=N/Nc2ncnc3c2[nH]c2ccc(C)cc23)c1OC,?,?,?,-21%,13µM*,-5%
COc1ccc(-c2cc(-c3ccco3)[nH]c(=O)c2C#N)cc1OC,?,56µM*,79µM*,?,10µM*,-15%
CCN(CC)c1ccc2cc(-c3nc4ccccc4[nH]3)c(=O)oc2c1,?,?,-4%,5%,29%,-9%
O=C(CCN1C(=O)/C(=C/c2cccs2)SC1=S)Nc1ccc(C(=O)O)c(O)c1,?,40µM*,-3%,-1%,18%,-13%
Cc1cc(C(=O)CSc2nnnn2C)c(C)n1Cc1ccco1,?,7%,-7%,-2%,79µM*,-3%
Nc1c(C(=O)N/N=C/c2ccc(F)cc2)oc2nc(-c3ccccc3)cc(-c3ccco3)c12,32%,-26%,-4%,-5%,67%,2%
O=C1c2ccccc2C(=O)N1CCc1csc(NNc2nc(CCN3C(=O)c4ccccc4C3=O)cs2)n1,25µM*,?,89µM*,-14%,?,-5%
CN(C)c1ncc2nc(-c3cn(C)c4ccccc34)c(=O)n(C[C@H]3CCCO3)c2n1,.,.,4%[60.1 µM],.,.,.
COc1ccc(N=Cc2oc3ccc4ccccc4c3c2O)cc1,11µM*,-27%,-29%,-19%,?,i
COc1cccc2cc(C(=O)N3CC(C)OC(C)C3)c(=O)oc12 (configuration not stated),0%,4%,-11%,19%,11%,6%
O=C(Nc1cccc(N=Cc2cc(Br)cc(Br)c2O)c1)c1ccco1,-1%,?,-19%,-13%,89µM*,-12%
COc1ccc(N2CCc3c(C)nc4c(OC)cc(OC)cc4c32)c(OC)c1,14%,-7%,-5%,-8%,15%,-8%
Cc1ccccc1S(=O)(=O)N1CCN(c2nc(-c3cccs3)nc3ccccc23)CC1,.,.,-19%,-9%,-11%,.
O=C(N/N=C/c1cc(Br)c(Br)o1)C(O)c1ccccc1 (configuration not stated),22µM*,50µM*,-39%,-4%,?,-12%
SMILES,Pol beta inh,Pol eta inh,POLK inh,FEN1 inh,POLI inh,PGK inhibitor
COc1ccc(-n2c(O)c(/C=N/NS(=O)(=O)c3cc(C)ccc3C)c3ccccc3c2=O)cc1OC,?,?,?,?,?,-4%
O=S(=O)(c1ccc(NC(=S)N/N=C/c2ccc(O)c(O)c2)cc1)N1CCOCC1,-27%,-3%,?,0%,20µM*,-7%
c1ccc(-c2nc(-c3ccco3)n3ccccc23)cc1,35µM*,?,-8%,-22%,-6%,-1%
COC(=O)c1ccc(NC(=O)CCc2nnc3ccc(NCc4ccco4)nn23)cc1,?,?,?,-4%,35µM*,1%
CC(/C=N/NC(=O)CSc1nc2ccccc2n1C)=C\c1ccco1,?,14µM*,?,4%,56µM*,-22%
COc1ccc(NS(=O)(=O)c2ccc(NC(=S)NC(=O)/C=C/c3ccccc3)cc2)nn1,11%,79µM*,-16%,-4%,?,-2%
Cc1ccc(Cn2c(SCC(=O)NCc3ccco3)nc3ccsc3c2=O)cc1,-21%,6%,-24%,-4%,100µM*,0%
CC(=O)N1CCc2cc(CNC(=O)Nc3cc(Cl)ccc3C)ccc21,28µM*,-10%,-4%[60.1 µM],-4%,12%,2%
COc1cc(/C=C(\C#N)c2nc3ccccc3[nH]2)cc(Cl)c1OCc1ccccc1Cl,3.2µM*,?,-8%,15%,69%,-6%
Cc1ccc(N2CC(C(=O)Nc3ccccn3)CC2=O)cc1 (configuration not stated),-24%,-4%,6%,3%,-11%,-9%
Cc1ccccc1N=Cc1cccc(O)c1O,3.5µM*,?,10µM*,50µM*,?,-6%
Cc1ccc(-c2nc3c(c(=O)[nH]c(=O)n3Cc3ccccc3)n2Cc2ccccc2)o1,4%,-18%,-7%,-16%,145%,i
